Data on 7 compounds can be found in the supplement of paper PMC9262897, “Low-cost anti-mycobacterial drug discovery using engineered E. coli” (Nature Communications, 2022).

Counter-ions that a name gives are not always drawn. ± gives the standard deviation of the averaged measurements.

What all share (experiment): growth (OD600 after 10 h); higher = more growth (less inhibition)
For test [1], the system named is E. coli TESEC Alr+ wild-type control. The following applies: compound 0.1 mM; raw OD600 reference: median of DMSO wells 0.241, cell-free background 0.041. The method, then: (§1)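 TESEC Mtb Alr E. coli, or the Alr+ wild-type control, in 384-well plates with Prestwick library compounds at 0.1 mM and 1% DMSO, across arabinose induction levels of 1E3 to 1E7 nM. Growth is read as OD600 after 10 h at 37 °C in triplicate biological replicates.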

In test [2] the test system is E. coli TESEC Mtb Alr. The following applies: compound 0.1 mM. The method, then:
as §1

The subject of another test is E. coli TESEC Mtb Asd. Conditions: compound 0.1 mM. The method, then: (§2)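 TESEC E. coli strains in which the native enzyme is deleted and replaced by arabinose-inducible Mtb Asd, DapB, CysH or TrpD, each grown in its selective medium. Strains were screened against the Prestwick library at 0.1 mM and 1% DMSO in 384-well format at low and high arabinose induction. Growth is read as OD600 after 10 h in triplicate.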

The next test relates to E. coli TESEC Mtb DapB. Conditions: compound 0.1 mM. The method, then: as §2
Test [3] relates to E. coli TESEC Alr+ wild-type control. Conditions: compound 0.1 mM; raw OD600 reference: median of DMSO wells 0.49, cell-free background 0.052. The method, then: (§3)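 TESEC Mtb Alr E. coli (ΔaraC ΔtolC ΔentC Δalr ΔdadX, arabinose-inducible Mtb Alr) or the Alr+ wild-type control strain, grown in defined M9-fructose medium without D-alanine in 96-well plates with Prestwick library compounds at 0.1 mM and 1% DMSO. Low Alr induction is 0.1 µM arabinose and high induction is 10 mM arabinose.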

Test [4] relates to E. coli TESEC Mtb Alr. The following applies: compound 0.1 mM. The method, then: as §3
This is another data set of the same source.

Where [5] appears, read: arabinose 1000 nM, raw OD600 reference: median of DMSO wells 0.294, cell-free background 0.041.
The mark [6] stands for this setting: arabinose 10000 nM, raw OD600 reference: median of DMSO wells 0.264, cell-free background 0.041.
Where [7] appears, read: arabinose 100000 nM, raw OD600 reference: median of DMSO wells 0.201, cell-free background 0.041.
Setting [8] is: arabinose 1000000 nM, raw OD600 reference: median of DMSO wells 0.193, cell-free background 0.041.
[9] abbreviates: arabinose 10000000 nM, raw OD600 reference: median of DMSO wells 0.146, cell-free background 0.041.
The mark [10] stands for this setting: arabinose induction (level): High, raw OD600 reference: median of DMSO wells 0.331, cell-free background 0.041.
Setting [11] is: arabinose induction (level): Low, raw OD600 reference: median of DMSO wells 0.417, cell-free background 0.041.
The mark [12] stands for this setting: arabinose induction (level): High, raw OD600 reference: median of DMSO wells […], cell-free background 0.041.
[13] abbreviates: arabinose induction (level): Low, raw OD600 reference: median of DMSO wells 0.227, cell-free background 0.041.
Where [14] appears, read: arabinose 100 nM, raw OD600 reference: median of DMSO wells 0.413, cell-free background 0.052.
Where [15] appears, read: arabinose 10000000 nM, raw OD600 reference: median of DMSO wells […], cell-free background 0.052.

Consider `NS(=O)(=O)c1cc2c(cc1Cl)NC(C(Cl)Cl)NS2(=O)=O` (stereo unspecified) [Trichlormethiazide], for which the growth in test [1] turned out to be 0.243 ± 0.0058; with E. coli TESEC Mtb Alr [2] (setting [5]), 0.296 ± 0.021; in the test on E. coli TESEC Mtb Alr [2] (setting [6]), 0.278 ± 0.0046; in the test on E. coli TESEC Mtb Alr [2] (setting [7]), 0.2 ± 0.013; with E. coli TESEC Mtb Alr [2] (setting [8]) it was 0.195 ± 0.015; in the test on E. coli TESEC Mtb Alr [2] (setting [9]) it was 0.139 ± 0.0024. Besides, the growth is 0.331 ± 0.037 in the test on E. coli TESEC Mtb Asd (setting [10]); 0.448 ± 0.033 with E. coli TESEC Mtb Asd (setting [11]); 0.191 ± 0.0022 with E. coli TESEC Mtb DapB (setting [12]); 0.246 ± 0.041 in the test on E. coli TESEC Mtb DapB (setting [13]); 0.631 ± 0.095 in test [3]; 0.408 ± 0.0097 in the test with E. coli TESEC Mtb Alr [4] (setting [14]). Also, the growth with E. coli TESEC Mtb Alr [4] (setting [15]) came out at 0.357 ± 0.01.
In the case of `CCCCNc1cc(C(=O)O)cc(S(N)(=O)=O)c1Oc1ccccc1` [Bumetanide], the growth in test [1] was found to be 0.234 ± 0.0058; in the test with E. coli TESEC Mtb Alr [2] (setting [5]), 0.261 ± 0.021; in the test on E. coli TESEC Mtb Alr [2] (setting [6]), 0.251 ± 0.0081; with E. coli TESEC Mtb Alr [2] (setting [7]) it was 0.167 ± 0.018; with E. coli TESEC Mtb Alr [2] (setting [8]) it was 0.159 ± 0.0062; in the test with E. coli TESEC Mtb Alr [2] (setting [9]) it was 0.138 ± 0.0095. The growth in the test on E. coli TESEC Mtb Asd (setting [10]) was 0.226 ± 0.01; in the test with E. coli TESEC Mtb Asd (setting [11]), 0.449 ± 0.062; in the test on E. coli TESEC Mtb DapB (setting [12]), 0.209 ± 0.027; in the test with E. coli TESEC Mtb DapB (setting [13]), 0.215 ± 0.038; in test [3] it was 0.492 ± 0.048; with E. coli TESEC Mtb Alr [4] (setting [14]), 0.426 ± 0.0046. The same compound gave a growth with E. coli TESEC Mtb Alr [4] (setting [15]) of 0.333 ± 0.02.
For the compound `CC(C)[C@H](N)C(=O)OCCOCn1cnc2c(=O)nc(N)[nH]c21` [Valacyclovir hydrochloride], the growth in test [1] was found to be 0.243 ± 0.0038; in the test with E. coli TESEC Mtb Alr [2] (setting [5]), 0.302 ± 0.0067; with E. coli TESEC Mtb Alr [2] (setting [6]), 0.2661 ± 0.0012; with E. coli TESEC Mtb Alr [2] (setting [7]), 0.22 ± 0.039; with E. coli TESEC Mtb Alr [2] (setting [8]), 0.195 ± 0.0058; in the test with E. coli TESEC Mtb Alr [2] (setting [9]), 0.144 ± 0.0025. Further, the growth was 0.258 ± 0.006 in the test with E. coli TESEC Mtb Asd (setting [10]); 0.365 ± 0.054 in the test on E. coli TESEC Mtb Asd (setting [11]); 0.179 ± 0.011 with E. coli TESEC Mtb DapB (setting [12]); 0.186 ± 0.021 in the test on E. coli TESEC Mtb DapB (setting [13]); 0.533 ± 0.17 in test [3]; 0.408 ± 0.0084 in the test on E. coli TESEC Mtb Alr [4] (setting [14]). Further, in the test with E. coli TESEC Mtb Alr [4] (setting [15]), the growth worked out at 0.369 ± 0.0047.
On to `C[C@]12CCC(=O)C=C1CC[C@@H]1[C@@H]2C(=O)C[C@@]2(C)[C@H]1CC[C@]2(O)C(=O)CO` [Cortisone], for which the growth in test [1] was 0.216 ± 0.0023; with E. coli TESEC Mtb Alr [2] (setting [5]), 0.278 ± 0.0049; in the test with E. coli TESEC Mtb Alr [2] (setting [6]), 0.237 ± 0.014; in the test on E. coli TESEC Mtb Alr [2] (setting [7]) it was 0.176 ± 0.011; with E. coli TESEC Mtb Alr [2] (setting [8]) it was 0.1797 ± 0.00035; in the test on E. coli TESEC Mtb Alr [2] (setting [9]) it was 0.128 ± 0.0041. The growth came to 0.396 ± 0.078 with E. coli TESEC Mtb Asd (setting [10]); 0.445 ± 0.041 in the test with E. coli TESEC Mtb Asd (setting [11]); 0.19 ± 0.0096 in the test on E. coli TESEC Mtb DapB (setting [12]); 0.223 ± 0.023 in the test with E. coli TESEC Mtb DapB (setting [13]); 0.46 ± 0.066 in test [3]; 0.41 ± 0.0069 in the test on E. coli TESEC Mtb Alr [4] (setting [14]). Besides, the growth in the test on E. coli TESEC Mtb Alr [4] (setting [15]) came out at 0.336 ± 0.0035.
Regarding `Cc1cccn2c(=O)c(-c3nnn[nH]3)cnc12` [Pemirolast potassium], the growth in test [1] turned out to be 0.218 ± 0.011; with E. coli TESEC Mtb Alr [2] (setting [5]), 0.268 ± 0.011; in the test with E. coli TESEC Mtb Alr [2] (setting [6]), 0.2352 ± 0.0021; in the test on E. coli TESEC Mtb Alr [2] (setting [7]), 0.151 ± 0.0021; with E. coli TESEC Mtb Alr [2] (setting [8]) it was 0.148 ± 0.0043; with E. coli TESEC Mtb Alr [2] (setting [9]), 0.125 ± 0.0032. Also, the growth worked out at 0.284 ± 0.1 in the test with E. coli TESEC Mtb Asd (setting [10]); 0.371 ± 0.089 in the test on E. coli TESEC Mtb Asd (setting [11]); 0.212 ± 0.028 in the test on E. coli TESEC Mtb DapB (setting [12]); 0.223 ± 0.014 in the test on E. coli TESEC Mtb DapB (setting [13]); 0.49 ± 0.067 in test [3]; 0.421 ± 0.012 with E. coli TESEC Mtb Alr [4] (setting [14]). This compound also returned a growth in the test on E. coli TESEC Mtb Alr [4] (setting [15]) of 0.311 ± 0.014.
As for `CCOC(=O)O[C@]1(C(=O)OCCl)CC[C@H]2[C@@H]3CCC4=CC(=O)C=C[C@]4(C)[C@H]3[C@@H](O)C[C@@]21C` [Loteprednol etabonate], the growth in test [1] came out at 0.135 ± 0.003; with E. coli TESEC Mtb Alr [2] (setting [5]), 0.167 ± 0.02; in the test on E. coli TESEC Mtb Alr [2] (setting [6]), 0.15 ± 0.0072; in the test on E. coli TESEC Mtb Alr [2] (setting [7]), 0.196 ± 0.028; with E. coli TESEC Mtb Alr [2] (setting [8]) it was 0.114 ± 0.01; in the test with E. coli TESEC Mtb Alr [2] (setting [9]), 0.179 ± 0.0076. Besides, the growth in the test with E. coli TESEC Mtb Asd (setting [10]) is 0.24 ± 0.019; in the test with E. coli TESEC Mtb Asd (setting [11]), 0.26 ± 0.14; in the test with E. coli TESEC Mtb DapB (setting [12]), 0.174 ± 0.027; in the test with E. coli TESEC Mtb DapB (setting [13]), 0.233 ± 0.028; in test [3], 0.473 ± 0.12; in the test on E. coli TESEC Mtb Alr [4] (setting [14]) it was 0.371 ± 0.017. The compound also registered a growth in the test with E. coli TESEC Mtb Alr [4] (setting [15]) of 0.219 ± 0.024.
With `CN1C(=O)CC(c2ccccc2)C1=O` (stereo unspecified) [Phensuximide], the growth in test [1] was found to be 0.244 ± 0.0072; with E. coli TESEC Mtb Alr [2] (setting [5]) it was 0.299 ± 0.0059; in the test on E. coli TESEC Mtb Alr [2] (setting [6]), 0.281 ± 0.0045; in the test on E. coli TESEC Mtb Alr [2] (setting [7]), 0.183 ± 0.022; in the test with E. coli TESEC Mtb Alr [2] (setting [8]), 0.231 ± 0.02; with E. coli TESEC Mtb Alr [2] (setting [9]), 0.138 ± 0.011. In addition, the growth in the test on E. coli TESEC Mtb Asd (setting [10]) was determined as 0.338 ± 0.022; in the test on E. coli TESEC Mtb Asd (setting [11]) it was 0.401 ± 0.035; with E. coli TESEC Mtb DapB (setting [12]) it was 0.174 ± 0.0062; in the test with E. coli TESEC Mtb DapB (setting [13]), 0.219 ± 0.015; in test [3], 0.544 ± 0.076; in the test with E. coli TESEC Mtb Alr [4] (setting [14]) it was 0.431 ± 0.015. Besides, in the test with E. coli TESEC Mtb Alr [4] (setting [15]), the growth worked out at 0.357 ± 0.0052.
